Screening data as filed in PubChem.
SNCA expr inhib = inhibitors of alpha-synuclein (SNCA) gene expression; HEK-293 SNCA-luciferase knock-in, luminescence, 24 h; Potency, µM (highest dose often 57.2 µM), for inactives: top-dose activity change, negative = inhibition, usual class: inhibitors; AID 1671194; hit rate 0.17% among 140,000;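 further: potency means the concentration at half of the fitted maximal effect; plate controls were DMSO cells for no effect and cell-free wells for full effect; nearly all actives have a fitted effect of over 45% in size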
IP6K1 inhibitor = inhibitors of human IP6K1. Q92551. IP6K1 kinase, ADP-Glo luminescence, 2 h; hits give low values. activity change, % (series mostly up to about 58 µM). hit rate 0.81% among 140,000. AID 1645851; in the data active means activity change below about -25%; further: on the % scale 0 is the no-effect control and ±100 the full control effect
Target sequence (Q92551 whole entry, looked up): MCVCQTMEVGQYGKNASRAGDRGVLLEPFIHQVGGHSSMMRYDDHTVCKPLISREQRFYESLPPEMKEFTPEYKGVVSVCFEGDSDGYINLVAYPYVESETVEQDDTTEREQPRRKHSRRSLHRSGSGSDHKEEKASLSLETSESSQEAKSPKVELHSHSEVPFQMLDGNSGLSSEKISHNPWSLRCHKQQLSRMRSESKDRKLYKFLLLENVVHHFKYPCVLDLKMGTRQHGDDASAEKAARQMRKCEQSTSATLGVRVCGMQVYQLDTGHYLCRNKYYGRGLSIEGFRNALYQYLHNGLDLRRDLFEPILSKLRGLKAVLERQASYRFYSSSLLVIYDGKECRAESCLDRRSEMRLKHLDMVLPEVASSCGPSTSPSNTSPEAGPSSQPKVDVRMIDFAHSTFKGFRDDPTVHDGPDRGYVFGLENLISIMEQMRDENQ
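ADP-Glo luminescence measures ADP made by human IP6K1 during a 2 h RT reaction with ATP/IP6 (mix at 1.3 mM/130 uM); top library doses 57.5 and 19.1 uM final.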
KDM5B inh = blocks human KDM5B histone demethylase activity | KDM5B demethylase, FDH-coupled NADH fluorescence (FDH is formaldehyde dehydrogenase) | Potency, µM (titrated, usually from 57.7 µM), most hits filed as inhibitors | hit rate 2.6% among 220,000 | AID 1347165; further: potency means the concentration at half of the fitted maximal effect; 0% is about no effect; nearly all actives have a fitted effect of over 70% in size
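Compound dilutions met 200 nM (final) KDM5BΔAP for 10 min at room temperature before substrate addition. The substrate mix held 12.5 µM H3K4me3 with cofactors 25 µM α-ketoglutarate and 50 µM Fe²⁺. NADH signal gain over 30 min defined activity.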
HEK293 viab = counter-screen for SNCA expression inhibitors: cell viability. AID 1671193. HEK-293-SNCA-luc viability, GF-AFC fluorescence, 24 h. hit rate 0.12% among 150,000. Potency, µM (series often up to 57.1 µM), for the others: top-dose activity change, negative = cytotoxicity, actives largely listed as cytotoxic;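 further: potency means the concentration at half of the fitted maximal effect; 0% = DMSO-treated cells and -100% = medium-only wells without cells; nearly all actives have a fitted effect of over 30% in size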
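HEK-293-SNCA-luc cells (1500/well) plated 24 h, then exposed 24 h to a dilution series; GF-AFC added 30 min at 37C, fluorescence 405/540 nm; normalised to medium-only and DMSO wells, Hill fit.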
The depositor's hits bear a star; ! = not active in a repeat; [ ] = remark or other dose. Most compounds without a hit are left out; they make up all but 3% or so of the library. Unless noted, the call rests on the fitted dose curve; in most records, active means well fitted curve in the direction sought with a large enough effect; inconclusive means small, poorly fitted or top-dose-only effect, or another doubt; inactive means no such curve, though single readings can be large; an effect the other way counts as inactive or inconclusive.

`Cc1ccc(Cl)cc1NC(=O)Cn1nc(C(=O)O)c2ccccc2c1=O` gave KDM5B inh inactive.
Cc1ncccc1-c1nc2cc(C(=O)NCCCc3ccccc3)ccc2o1 was read as SNCA expr inhib 56.7%[87.6 µM], IP6K1 inhibitor 6.6 and HEK293 viab 7.8%[87.6 µM].
C/C(=N/Nc1ccc(S(N)(=O)=O)cc1[N+](=O)[O-])c1ccc(C)cc1 was read as KDM5B inh inactive.
For c1cc2c(cc1N1CCC(N[C@H]3C[C@@H]4OCC[C@H]34)CC1)CCC2 the results were SNCA expr inhib 41.3%, IP6K1 inhibitor 28.8, KDM5B inh inactive and HEK293 viab -0.6%.
c1cc2nc(C3CCCCN3)[nH]c2cn1 (stereo not drawn) was read as SNCA expr inhib -19.1%[87.6 µM], IP6K1 inhibitor 14.5, KDM5B inh inconclusive and HEK293 viab 15.4%[87.6 µM].
For COc1cc(F)ccc1-c1cc(C(=O)NCc2ccnc(N)c2)c2c(c1)ncn2C the results were SNCA expr inhib 0.3%[87.6 µM], IP6K1 inhibitor -0.5, KDM5B inh 35.5µM* and HEK293 viab -15.0%[87.6 µM].
Screening COCCC1(NC(=O)C(C)c2ccccc2)CCN(S(C)(=O)=O)CC1 (stereo not drawn) returned SNCA expr inhib -14.4%, IP6K1 inhibitor -12.3, KDM5B inh inactive and HEK293 viab 20µM*.
Screening CC(C)c1noc(-c2ccn3c(CNC(=O)c4ccc(F)cc4Cl)nnc3c2)n1 returned SNCA expr inhib 10.2%, IP6K1 inhibitor 4.6, KDM5B inh 28.2µM* and HEK293 viab 6.5%.
For Cn1nccc1-c1cccc(CCOc2cnc3c(ccn3CC(=O)O)c2)c1 the results were SNCA expr inhib 0.9%[87.6 µM], IP6K1 inhibitor -3.2, KDM5B inh inconclusive and HEK293 viab 3.1%[87.6 µM].
`COc1cccc(CNC(=O)CCNc2cnc3cnccn23)c1` gave SNCA expr inhib 0.9%, IP6K1 inhibitor 10.7, KDM5B inh 20µM* and HEK293 viab inconclusive.
COCCNC(=O)c1ccc2c(c1)C1(CCN(CC3CC3)C1)CN2Cc1ccccc1 (stereo not drawn) was read as SNCA expr inhib -5.9%[87.6 µM], IP6K1 inhibitor 12.3, KDM5B inh 35.5µM* and HEK293 viab -2.7%[87.6 µM].
Cn1cc([C@@H](NC(=O)c2cc(=O)n(-c3ccccc3)[nH]2)C2CC(O)C2)cn1 (stereo partly drawn) was read as SNCA expr inhib -13.6%, IP6K1 inhibitor 8.0, KDM5B inh inactive and HEK293 viab 2.6%.
`COc1cccc(-c2nc(-c3c(C)noc3C)cc3cc(C)oc23)c1` gave SNCA expr inhib 29.5%[87.6 µM], IP6K1 inhibitor 15.4, KDM5B inh 35.5µM* and HEK293 viab 2.8%[87.6 µM].
`COC(=O)[C@@H]1Cc2c([nH]c3ccccc23)[C@H]2C[C@H](NCCNC(C)=O)C[C@@H](c3ccc(C(F)(F)F)cc3)N21` gave SNCA expr inhib 17.0%, IP6K1 inhibitor 10.0, KDM5B inh 10µM* and HEK293 viab -0.3%.
CC(C)N1C(=O)CO[C@H]2CCN(Cc3ccccn3)CC[C@@H]21 was read as SNCA expr inhib -1.1%[87.6 µM], IP6K1 inhibitor -11.1, KDM5B inh 35.5µM* and HEK293 viab 2.7%[87.6 µM].
For O=C(NCc1cccs1)c1nc(-c2cccc(C(F)(F)F)c2)c2cnccn12 the results were SNCA expr inhib -7.9%, IP6K1 inhibitor 4.4, KDM5B inh 15.8µM* and HEK293 viab 13.7%.
For S=C(NCCc1ccccc1)Nc1ccc(Sc2ccc(Br)cc2)cc1 the results were KDM5B inh inactive.
`O=C(c1ncccc1F)N1C[C@@H](COCC2CC2)[C@H](c2ccccn2)C1` gave SNCA expr inhib 6.8%, IP6K1 inhibitor 6.4, KDM5B inh inactive and HEK293 viab -3.6%.
Screening O=C1CN(Cc2ccc(-c3cnc4c(OCc5ccccc5)nccn34)cc2)CCN1 returned SNCA expr inhib 5.6%[87.6 µM], IP6K1 inhibitor -8.4, KDM5B inh 35.5µM* and HEK293 viab -13.6%[87.6 µM].
Screening Cc1cccc(NC(=O)N2CCc3c(c4ccccc4n3C)C2)c1C returned SNCA expr inhib -5.7%, IP6K1 inhibitor -7.2, KDM5B inh 22.4µM* and HEK293 viab -4.4%.
CCOc1ccccc1-c1noc(CSc2nnc(C)n2-c2cccc(C)c2)n1 was read as KDM5B inh inactive.
Screening CN1Cc2c(cc(N3CCOCC3)nc2-c2cccc(N[S+](C)(=O)[O-])c2)C1=O returned SNCA expr inhib 107.3%[87.6 µM], IP6K1 inhibitor 19.6, KDM5B inh 35.5µM* and HEK293 viab 9.2%[87.6 µM].
For CC(C)(C)c1ccc(NC(=O)O[C@@H]2CO[C@H]3[C@@H]2OC[C@@H]3Nc2nccc(-c3ccc4c(c3)OCO4)n2)cc1 the results were SNCA expr inhib 1.8%, IP6K1 inhibitor -6.2, KDM5B inh 28.2µM* and HEK293 viab -12.8%.
Screening O=C(NCc1cccc(C(F)(F)F)c1)c1nc2sccn2c1-c1ccc(C(F)(F)F)cc1 returned SNCA expr inhib inconclusive, IP6K1 inhibitor 15.4 and HEK293 viab -14.0%.
`Cc1c(-c2ccccc2F)[nH]c2ccc(CNC(=O)CCN3CCCC3=O)cc12` gave SNCA expr inhib 27.5%, IP6K1 inhibitor 15.2, KDM5B inh 28.2µM* and HEK293 viab 10.6%.
`COc1ccc(-c2ccc3nnc(CNC(=O)C(C)Oc4ccccc4)n3n2)cc1` (stereo not drawn) gave SNCA expr inhib -6.0%, IP6K1 inhibitor -8.9, KDM5B inh 31.6µM* and HEK293 viab 3.6%.
For Cn1cc([C@@H](NC(=O)c2nc3ccccc3[nH]c2=O)C2CC(O)C2)cn1 (stereo partly drawn) the results were SNCA expr inhib 19.9%, IP6K1 inhibitor -8.5, KDM5B inh 31.6µM* and HEK293 viab 11.2%.
`NC(=O)c1ccc2c(c1)C1(CCN(CC3CC3)C1)CN2Cc1ccccc1` (stereo not drawn) gave SNCA expr inhib 24.2%[87.6 µM], IP6K1 inhibitor 8.6, KDM5B inh 35.5µM* and HEK293 viab -11.2%[87.6 µM].
O=C(Cc1cccc(C(F)(F)F)c1)N1CCN(c2nnc3ccc(Cl)cn23)CC1 was read as SNCA expr inhib -11.0%, IP6K1 inhibitor 4.3, KDM5B inh 25.1µM* and HEK293 viab -1.2%.
`CNC(=O)c1cc(C2CC2)nc2onc(C3CCCN(C(=O)c4ccc(C)cc4)C3)c12` (stereo not drawn) gave IP6K1 inhibitor -8.1.
Screening O=C(O)Cn1ccc2cc(OCC3CCN(C(=O)CCC(F)(F)F)CC3)cnc21 returned SNCA expr inhib -19.6%[87.6 µM], IP6K1 inhibitor -7.2, KDM5B inh 35.5µM* and HEK293 viab -4.5%[87.6 µM].
O=S(=O)(c1ccc2oc(Nc3cccc(F)c3)nc2c1)N1CCCCC1 was read as KDM5B inh inactive.
O=C(Nc1ccccc1Cl)N1CCCC2(C1)Nc1cccnc1NC2=NC1CCCC1 (stereo not drawn) was read as SNCA expr inhib -25.4%, IP6K1 inhibitor 1.3, KDM5B inh 28.2µM* and HEK293 viab inconclusive.
Cc1cccc(CS(=O)(=O)c2ncc(Cl)c(C(=O)Nc3nnc(C(C)C)s3)n2)c1 was read as SNCA expr inhib inconclusive, IP6K1 inhibitor 7.7, KDM5B inh inactive and HEK293 viab inconclusive.
For CC(C)c1nc(N2CCCCCC2)ncc1C(=O)O the results were SNCA expr inhib 6.4%, IP6K1 inhibitor 3.1, KDM5B inh 28.2µM* and HEK293 viab -3.9%.
